This is a sample that favours compounds with a hit; in the whole collection about 3.7% have one here.
HTT cytoprotect – cytoprotection in Huntington HTT-Q103 PC12 cell model | PC12 HTT-Q103 induced, cytoprotection, ATP luminescence, 40 h | Potency, µM (highest dose often 56.4 µM), hits mostly activators | hit rate 0.14% among 230,000; also: nearly all actives have a fitted effect of over 45% in size
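Compounds added alongside 100 nM tebufenozide, which induces toxic Q103 huntingtin exon 1-GFP in stable PC12 cells; surviving cells quantified by luminescent ATP measurement. Medium: phenol red-free DMEM, 5% equine and 5% calf serum.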
Tau fibril FP – blocks human tau fibril formation measured by polarization; hit rate 0.39% among 280,000; K18 P301L tau heparin fibrillization, Alexa594 FP, 6 h; Potency, µM (series often up to 57.7 µM), usual class: inhibitors; P10636; also: nearly all actives have a fitted effect of over 55% in size
Target sequence (P10636 561-689 P618L limits assumed): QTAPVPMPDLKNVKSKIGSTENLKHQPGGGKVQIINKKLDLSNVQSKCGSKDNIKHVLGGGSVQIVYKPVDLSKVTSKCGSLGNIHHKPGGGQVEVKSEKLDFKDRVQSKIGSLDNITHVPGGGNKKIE
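Human K18 P301L fragment (15 uM unlabeled plus 0.24 uM Alexa 594-labeled) in 100 mM sodium acetate pH 7 with compound, aggregation induced by 20 uM heparin for 6 hr at 37 C. ThT (30 uM) added for 1 hr, then Alexa 594 FP read.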
HTT aggregate – inhibitors of mutant huntingtin aggregate formation in PC12 cells. AID 1688. Potency, µM (series often up to 46.1 µM), hits mostly inhibitors. hit rate 1.1% among 220,000. PC12 HttQ103-GFP aggregates, Acumen cytometry, 40 h; also: nearly all actives have a fitted effect of over 60% in size
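PC12/HTTQ103-GFP, ecdysone-inducible; teb 100 nM; cpd qHTS titration; GFP aggregates read on laser cytometer, Ex 488/Em 500-530 nm.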
Tau fibril ThT – blocks human tau fibril formation measured by thioflavin T; recombinant tau K18 P301L, heparin-induced fibrillization, ThT fluorescence; AID 1460; hit rate 2.1% among 270,000; P10636; Potency, µM (series often up to 57.4 µM), most hits filed as inhibitors; also: nearly all actives have a fitted effect of over 55% in size
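Heparin-induced (20 uM) aggregation of recombinant human K18 P301L tau, 15 uM unlabeled with 0.24 uM labeled, pH 7 acetate buffer, 6 hr at 37 C with compound. Fibrils quantified by 30 uM ThT fluorescence after 1 hr ambient incubation.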
Tau fluor counter – counter-screen for tau fibril formation inhibitors | tau K18 P301L Alexa594 fluorescence, heparin fibrillization | Potency, µM (titrated, usually from 57.7 µM) | hit rate 0.93% among 280,000 | AID 1463; also: nearly all actives have a fitted effect of over 55% in size
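Human tau K18 P301L (15 uM unlabeled, 0.24 uM Alexa 594-labeled) in 100 mM sodium acetate pH 7 with 20 uM heparin, 6 hr at 37 C. ThT 30 uM added, 1 hr ambient; Alexa 594 FP and total fluorescence read at 555/632 nm.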
Large screens that a line does not name were inactive; [ ] = dose if it differs, or a comment. Calls follow the shape of the dose curve; as a rule, active = well fitted curve in the direction sought with a large enough effect; inconclusive = small, poorly fitted or top-dose-only effect, or another doubt; inactive = no such curve, though single readings can be large; an effect the other way counts as inactive or inconclusive.

CN(C)c1ccc(N=Nc2cccc3ccoc23)cc1	Tau fibril ThT 1.41µM, Tau fluor counter 15.8µM[quencher]
CCN(CC)c1ccc2cc(-c3nnc(-c4ccccc4)o3)c(=O)oc2c1	HTT aggregate 7.1µM, Tau fibril ThT inconclusive
Cn1c(=O)c2c(-c3ccccc3Cl)n(-c3cc(Cl)ccc3O)cc2n(C)c1=O	Tau fluor counter inconclusive (no result: HTT cytoprotect, HTT aggregate)
O=C(Oc1c(CN2CCOCC2)cc(Cl)c2cccnc12)c1cccs1	HTT aggregate 1.3µM, Tau fibril ThT inconclusive
COc1ccc(-c2[nH]ncc2Oc2ccccc2OC)c(O)c1	Tau fluor counter 25µM[quencher]
CN1CCc2c(sc(/N=C/c3c[nH]c4ccccc34)c2C(N)=O)C1	Tau fibril FP inconclusive, Tau fibril ThT 10µM, Tau fluor counter inconclusive
Cc1ccc(N=Nc2c(N)n(-c3ccccc3)[nH]c2=O)cc1	Tau fibril ThT 3.16µM, Tau fluor counter 10µM[quencher]
COC(=O)/C=C/S(=O)(=O)c1ccc(NC(C)=O)cc1	Tau fibril FP inconclusive, HTT aggregate 10µM, Tau fibril ThT inconclusive
COCCN1Cc2cccc(C(=O)Nc3ccc(C)cc3C)c2C1=O	none (no result: HTT cytoprotect, HTT aggregate)
CSCC[C@@H](C(=O)O)N(C)C	none (no result: Tau fibril FP, HTT aggregate, Tau fibril ThT, Tau fluor counter)
COc1ccc(-c2nc3cnc(Oc4cccc(Cl)c4)nc3n(C[C@H]3CCCO3)c2=O)cc1	none (no result: Tau fibril FP, HTT aggregate, Tau fibril ThT, Tau fluor counter)
Oc1ccc2ccccc2c1Cc1c(O)ccc2ccccc12	none (no result: Tau fibril FP, HTT aggregate, Tau fibril ThT, Tau fluor counter)
CCOC(=O)c1c(N)sc(C(O)(C(F)(F)F)C(F)(F)F)c1-c1ccc(F)cc1	Tau fluor counter inconclusive
Cc1ccc(F)cc1NC(=O)CSc1nc(-c2cccs2)cc(C(F)(F)F)n1	none (no result: HTT cytoprotect, HTT aggregate)
Cc1ccc(NC(=O)C(OC(=O)c2ccc(F)cc2)c2ccccc2)cc1Cl (stereo unspecified)	Tau fibril FP inconclusive, Tau fluor counter inconclusive
CCN(Cc1ccccc1)c1ccc(N=Nc2nn(C)c(C)c2[N+](=O)[O-])cc1	Tau fibril FP inconclusive, Tau fibril ThT 10µM, Tau fluor counter inconclusive
O=S(=O)(c1ccc(Cl)cc1)c1nc(-c2ccccc2Br)oc1N1CCOCC1	none (no result: HTT cytoprotect, HTT aggregate)
COc1cccc(/C=N\NC(=O)C2C(=O)NCC2c2ccccc2)c1O (stereo unspecified)	HTT aggregate 11µM
O=C(O)c1ccccc1-c1oc2cc(O)ccc2c(=O)c1Oc1ccccc1	none (no result: HTT aggregate)
CN1C(=O)/C(=C/c2coc3ccc(O)cc3c2=O)SC1=S	Tau fibril ThT inconclusive
CC(C)CNC(=O)O	none (no result: Tau fibril FP, HTT aggregate, Tau fibril ThT, Tau fluor counter)
O=C(N/N=C/C=C/c1ccc([N+](=O)[O-])cc1)C1COc2ccccc2O1 (stereo unspecified)	Tau fibril ThT 4.5µM, Tau fluor counter 16µM[quencher]
Cc1cccc(N=Nc2c(C)c(C#N)c(O)[nH]c2=O)c1	Tau fibril ThT 1.12µM
COc1ccc(NC(=O)/C(Cl)=C(/Cl)S(=O)Cc2ccccc2Cl)cn1 (stereo unspecified)	Tau fibril FP inconclusive, HTT aggregate inconclusive, Tau fibril ThT 8.91µM
Cc1ccccc1OCCCN1C(=O)C(=O)c2cccc(C)c21	Tau fibril ThT 22.4µM
C=CCOC(=O)C1=C(C)NC(SCC(=O)Nc2nccs2)=C(C#N)C1c1cccs1 (stereo unspecified)	HTT aggregate 12.6µM, Tau fibril ThT inconclusive, Tau fluor counter 15.8µM[quencher]
O=[N+]([O-])c1ccc(Cl)c2c1C1C=CCC1C(c1ccccn1)N2 (stereo unspecified)	Tau fibril FP inconclusive, Tau fibril ThT 25µM, Tau fluor counter inconclusive
CN=c1scc(-c2ccc([N+](=O)[O-])cc2)n1/N=C/c1ccco1	Tau fibril ThT 3.5µM
Cc1ccc(C)c(CN2C(=O)C3(c4ccccc42)N(c2ccc(Cl)cc2)C(=O)CS3(=O)=O)c1 (stereo unspecified)	Tau fibril FP inconclusive (no result: HTT cytoprotect, HTT aggregate)
CC(=O)C1=C(C)NC(SCC(=O)Nc2nccs2)=C(C#N)C1c1ccccc1Cl (stereo unspecified)	none
COc1ccc(C2NC(=O)C(C#N)=C(S)N2c2ccc(C)cc2)cc1OC (stereo unspecified)	Tau fibril FP inconclusive, Tau fibril ThT 32µM
COc1ccc2c(c1)[n+]([O-])c(/C(C)=N/NC(N)=S)c(C)[n+]2[O-]	none (no result: Tau fibril FP, HTT aggregate, Tau fibril ThT, Tau fluor counter)
O=C1/C(=C/c2cccs2)N=C(c2cccs2)N1Nc1ccccc1	Tau fibril ThT 7.1µM, Tau fluor counter inconclusive
O=C(Nc1ccc(Br)cc1F)N1CC=C(c2c[nH]c3ccccc23)CC1	Tau fibril ThT 8.9µM, Tau fluor counter 8.9µM[quencher] (no result: HTT cytoprotect, HTT aggregate)
COCCN=c1scc(-c2ccccc2)n1/N=C/c1c[nH]c2ccccc12	Tau fibril FP inconclusive, HTT aggregate inconclusive, Tau fibril ThT 13µM, Tau fluor counter 10µM[quencher]
COc1ccc2ccccc2c1C1CC(=O)N2CN(Cc3ccco3)CSC2=C1C#N (stereo unspecified)	Tau fibril FP inconclusive, Tau fibril ThT inconclusive
CCOC(=O)N1CCC(Nc2ncnc3c2cnn3-c2ccc(C)cc2C)CC1	HTT aggregate 13µM, Tau fibril ThT inconclusive
CCc1ccc(NC(=O)CSC2=C(C#N)C(c3ccco3)C3=C(CCCC3=O)N2)cc1 (stereo unspecified)	Tau fluor counter inconclusive
CCOC(=O)C(C(=O)OCC)C1N=C(N)N=C2Oc3ccccc3N21 (stereo unspecified)	HTT aggregate 3.2µM
O=C(N/N=C\c1ccc(O)c([N+](=O)[O-])c1)C1COc2ccccc2O1 (stereo unspecified)	Tau fibril FP inconclusive, Tau fibril ThT 10µM
CC(=O)C1=C(C)NC(SCC(=O)c2ccccc2)=C(C#N)C1CC(C)C (stereo unspecified)	HTT aggregate 1.6µM
NNC(=O)[C@@H](O)[C@H](O)[C@H](O)CO	none (no result: Tau fibril FP, HTT aggregate, Tau fibril ThT, Tau fluor counter)
CC(/C=N\Nc1nnc2c(n1)[nH]c1c(C)cccc12)=C\c1ccco1	HTT aggregate inconclusive, Tau fibril ThT 1.4µM, Tau fluor counter inconclusive
O=C(O)c1cccc(Cn2c(Cl)c(/C=N/NC(=O)c3ccccc3Cl)sc2=O)c1	Tau fibril ThT inconclusive
CCOC(=O)Cc1ccc(NC(=O)NC(C)c2c(-n3cccc3)sc(C)c2C)cc1 (stereo unspecified)	Tau fibril FP inconclusive, Tau fluor counter inconclusive (no result: HTT cytoprotect, HTT aggregate)
CCCOc1ccc(C2c3c(-c4ccccc4O)n[nH]c3C(=O)N2CCc2ccccc2)cc1OCC (stereo unspecified)	Tau fibril ThT inconclusive, Tau fluor counter inconclusive (no result: HTT cytoprotect, HTT aggregate)
CCOC(=O)C1CCC(CN(Cc2ccc(Cl)cc2)S(=O)(=O)c2cc(Cl)cc(Cl)c2)CC1 (stereo unspecified)	none (no result: HTT cytoprotect, HTT aggregate)
CCC1CCCCN1S(=O)(=O)c1cc2c(cc1C)NC(=O)CO2 (stereo unspecified)	Tau fibril ThT inconclusive (no result: HTT cytoprotect, HTT aggregate)
Clc1ccc(/C=C\c2nc(Cl)c(-c3ccc(Cl)cc3)c(Cl)n2)cc1	none (no result: Tau fibril FP, HTT aggregate, Tau fibril ThT, Tau fluor counter)
O=C(N/N=C/c1cccc(F)c1)c1c(O)c2ccccc2[nH]c1=O	HTT aggregate inconclusive
